Rows were chosen to be rich in hits. Some 2.9% of all compounds tested hit in one or more screens of this group.
DRD3 antagonist – qHTS of D3 Dopamine Receptor Antagonist: qHTS. max response, negative = inhibition, %. D3R cells, DiscoveRx beta-arrestin luminescence, antagonist mode; active compounds read low. AID 652054, 2013. actives 2.5% (n = 360,000). D(3) dopamine receptor (Homo sapiens), P35462; in the data active = max response below about -50%; inconclusive = no clear call, values can overlap the other calls; also: % is scaled to controls: 0 for no effect and ±100 for the full control effect
Target sequence (P35462 whole entry, looked up): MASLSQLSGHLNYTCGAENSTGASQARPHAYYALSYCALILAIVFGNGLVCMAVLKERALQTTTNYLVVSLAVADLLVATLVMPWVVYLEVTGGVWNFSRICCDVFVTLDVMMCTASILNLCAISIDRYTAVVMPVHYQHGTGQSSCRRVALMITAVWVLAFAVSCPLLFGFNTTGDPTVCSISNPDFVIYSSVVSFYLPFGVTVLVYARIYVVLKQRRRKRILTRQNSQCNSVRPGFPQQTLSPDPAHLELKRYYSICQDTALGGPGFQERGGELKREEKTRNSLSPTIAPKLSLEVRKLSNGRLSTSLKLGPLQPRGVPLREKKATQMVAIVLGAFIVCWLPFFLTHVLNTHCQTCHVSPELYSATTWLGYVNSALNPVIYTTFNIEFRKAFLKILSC
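Cells expressing the human receptor were seeded at 1500 cells/well, incubated overnight at 37 degrees C in 5% CO2, then exposed to library compounds with dopamine controls for 90 minutes at 37 degrees C before luminescent detection.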
Integrin act MD – qHTS for Activators of Integrin-Mediated Alleviation for Muscular Dystrophy; actives 0.064% (n = 350,000); Potency, µM (top dose mostly 38.3 µM), for inactives: at the highest dose activation, hits mostly activators; alpha7betagal myoblasts, beta-gal FDG fluorescence, 48 h; active = well fitted activation curve with a large enough effect; inconclusive = small, poorly fitted or top-dose-only effect; inactive = no such curve, though single readings can be large or run the other way;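 also: potency is read from the fitted curve at half-maximal effect; 100% = response of the positive control SU9516; nearly all actives have a fitted effect of over 60% in size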
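alpha7betagal+/- myoblasts (passage 13, 250/well) treated 48 h at 37C with compounds at 1:260 dilution of DMSO stock. Lysed, then beta-galactosidase activity read as FDG fluorescence (ex 480/em 540) after 30 min, with pre-read for autofluorescence.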
DRD3 agonist – qHTS of D3 Dopamine Receptor Agonist: qHTS | actives 0.58% (n = 410,000) | D(3) dopamine receptor (Homo sapiens), P35462 | D3R DiscoveRx beta-arrestin cells, luminescence, 90 min | max activation, %; in the data active = max activation above about 30%; also: 0% is about no effect
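Agonist mode: compounds and dopamine controls were applied to plated cells for 90 min at 37 degrees C after an overnight attachment at 1500 cells/well. Luminescent read-out followed 30 - 60 minutes at room temperature with DiscoveRx detection reagent.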
The depositor's hits bear a star; ? = inconclusive; nt = not tested or not shown; ! = not confirmed by another sample; [ ] = remark or other dose.

SMILES | DRD3 antagonist | Integrin act MD | DRD3 agonist
O=C(O)Cn1c(O)c(C=Nc2ccccc2)sc1=S | -63*! | 5% | 0
CCN(CC(=O)Nc1cc(Cl)ccc1C)C(=O)Cc1sc(C)nc1-c1ccc(F)cc1 | -20 | -37% | -15
O=C(NCCCNC1CCCCC1)c1ccc(/C=N/O)nc1 | -60* | -4% | -24
Cc1c(Cl)cccc1NC(=O)c1ccc(C(=O)Nc2cccc(Cl)c2C)cc1 | nt | nt | 8
COc1ccc(C(CNC(=O)CCOc2ccccc2)N(C)C)cc1 (centres undefined) | -76* | -2% | -52
O=C(COc1c(F)c(F)cc(F)c1F)NC(=O)NC1CCCC1 | 2 | -1% | -2
C#CCOCCOCCOCCNc1nc(N2CCN(C(=O)[C@H](CCCN=C(N)N)n3cc(C(N)[C@@H](C)CC)nn3)CC2)nc(N2CCN(C(=O)[C@H](CC(N)=O)n3cc([C@@H](N)CC(N)=O)nn3)CC2)n1 (some centres undefined) | -22 | 1% | -9
COC(=O)c1c(NS(=O)(=O)c2cccs2)sc2c1CCCC2 | -57* | 20% | -4
CCc1sc(Nc2ccc(Cl)cc2)nc1-c1cc2cccc(OC)c2oc1=O | nt | nt | 14
CCCC(c1nnnn1Cc1cccs1)N1CCN(C)CC1 (centres undefined) | -7 | -7% | -12
Cc1nn2c3c(cnc2c1-c1ccc(Cl)cc1)C(=O)CC(c1ccc(C(C)C)cc1)C3 (centres undefined) | nt | nt | -13
COc1ccc(C(=O)/C=C/c2cn(CC(O)CN3CCCCCC3)c3ccccc23)cc1OC (centres undefined) | nt | nt | -26
CN1CCC(OC(c2ccccc2)c2ccccc2)CC1 | 0 | nt | -1
C=CCn1c[n+](CC(=O)c2ccc(Br)s2)c2ccccc21 | ? | 2% | -11
Cc1cccc(OCCNC(=O)CCNS(=O)(=O)c2ccc3ccccc3c2)c1 | 5 | -23% | 7
COc1ccc(-c2cc(=O)c3cc(OC)ccc3[nH]2)cc1 | 6 | -8% | -10
COc1ccc(C2=CC(=O)CC(c3ccc(OC)cc3)C2)cc1 (centres undefined) | -10 | 0% | -12
c1ccc(-c2ccc(-c3nc(-c4ccncc4)no3)cc2)cc1 | 38 | 16% | 45*
CCOC(=O)C1C(=O)NC(N2CCCCC2)=NC1c1ccco1 (centres undefined) | -6 | 6% | 0
CCN(CC)C(=O)[C@H]1CC(CC(=O)NCCc2ccccn2)C(=O)N2CCc3c([nH]c4ccccc34)[C@]12C (some centres undefined) | -55* | 5% | -21
CCCCNC(=S)N/N=C1\C(=O)c2cccc3cccc1c23 | 22 | -8% | -5
C=CC[C@@H](CC(=O)OC(C)(C)C)C(=O)OC[C@H]1CCCN1C(=O)[C@@H](CC=C)CC(=O)N[C@H](CO)Cc1ccccc1 | 39 | -13% | 23
Cc1cc2nc(SCC(=O)N(C)C)c3c(c2cc1C)CCCC3 | -50* | -54% | -1
CN(C)CCC(=O)N1C/C(=C/c2ccccc2)C(=O)/C(=C\c2ccccc2)C1 | -85* | -54% | -24
Cc1ccccc1CS(=O)(=O)c1ncc(Cl)c(C(=O)Nc2ccc(F)cc2)n1 | -84* | -10% | -2
SMILES | DRD3 antagonist | Integrin act MD | DRD3 agonist
O=C(NC(=S)Nc1cc(C(F)(F)F)ccc1Cl)c1ccccc1 | ? | -34% | -10
COc1cc2c(cc1CNC[C@H]1O[C@@H](n3cnc4c(N)ncnc43)[C@H](O)[C@@H]1O)OCO2 | 7 | 4% | 39*
CN1CCc2c1nc1ccccc1c2N (tested in a mixture with another compound) | 11 | 3% | 1
COc1ccc(NC(=O)CSc2ncc(-c3ccc(F)cc3)n2Cc2ccco2)cc1 | 0 | -19% | 5
COc1ccc(Cc2c(C(C)(C)C)nc3cc(C)c(Br)c(C)n23)c(C)c1 | 38 | nt | 8
N/C(=N\OC(=O)CCc1ccccc1)c1ccccc1Cl | -18 | 10% | -5
CCCC(=O)N1CC(=O)Nc2ccc(Br)cc2C1c1ccc(F)cc1 (centres undefined) | 3 | 9% | -5
COC/C=C/C1=CC(=O)C[C@H](c2ccc3c(c2)OCO3)C1 | 5 | 0% | 2
CCOc1ccccc1N(CC(=O)N1CCCCCC1)S(C)(=O)=O | -18 | -10% | 1
O=C(CCc1nc2ccccc2c(=O)[nH]1)N1CCN(C/C=C/c2ccccc2)CC1 | -16 | 0% | -1
COc1ccc(CSc2nc(C)cc(=O)[nH]2)cc1Br | -84* | 6% | -11
CC(=O)NCC1CCCN(c2nc3nonc3nc2N(C)Cc2ccccc2)C1 (centres undefined) | -9 | -18% | 4
CCCc1c2ccccc2nc2ccccc12 | -19 | 19% | -5
CCC(c1nnnn1CCOC)N1CCN(Cc2ccccc2)CC1 (centres undefined) | -14 | -6% | -17
CN(C)C(CNC(=O)c1cccc(S(=O)(=O)N2CCN(c3ccc(F)cc3)CC2)c1)c1ccccc1 (centres undefined) | -81* | -62% | -16
COc1ccc(N2CCCC2)c(NC(=O)COc2ccccc2Cl)c1 | 15 | -36% | 4
CC1CN(CCCOc2ccc([N+](=O)[O-])cc2)CC(C)O1 (centres undefined) | -15 | 6% | -7
O=C(O)c1cccc(NC(=O)c2ccc(Cl)c(S(=O)(=O)N3CCCCCC3)c2)c1 | -9 | 19% | 2
Clc1ccc2nc(-c3ccco3)c(Cc3ccsc3)n2c1 | -53* | nt | -11
COc1cc2c3c(c1)C(C)=CC(C)(C)N3C(=O)C2=O | -10 | -39% | -8
Oc1c(Cl)cc(Cl)cc1C=Nc1ccc(Br)cc1 | 37 | -31% | -16
COCCCn1c(=O)/c(=C\c2cccc(OC)c2OC)s/c1=C(/C#N)C(=O)Nc1ccc(C(=O)O)cc1 | -13 | -19% | -4
CCN(CC(=O)NCc1cccs1)C(=O)c1ccc(S(=O)(=O)Nc2ccccc2OC)cc1 | -8 | 6% | -17
Nc1nc(CN2CCN(c3cccc(Cl)c3)CC2)nc(N2CCCc3ccccc32)n1 | -77* | 0% | 16
CCCCCCCCCCCCN1[C@@H](CC(=O)OC)c2cc(F)cc(F)c2S1(=O)=O | 8 | 5% | 31*
SMILES | DRD3 antagonist | Integrin act MD | DRD3 agonist
CCOC(=O)c1ccccc1NC(=O)NCc1c(-n2cccc2)sc2c1CCCC2 | nt | nt | -2
Cn1c(SCC(=O)NCC2CCCO2)nc2c([nH]c3ccccc32)c1=O (centres undefined) | -14 | -18% | -10
O=[N+]([O-])c1ccc(S(=O)(=O)NCC(c2ccco2)N2CCc3ccccc3C2)cc1 (centres undefined) | -57* | 0% | -4
CCN(CCCNC(=O)c1ccc(Sc2ccc(Cl)cc2)c(NC(C)=O)c1)c1cccc(C)c1 | nt | nt | -5
CN(C)C(=O)N1CCC(C(=O)NCc2cccs2)CC1 | -29 | 2% | -11
Cc1ccc(NC(=S)N(C)N)cc1Cl | -7 | -15% | -7
Cc1ccc(NC(=O)/C(C#N)=C/c2ccc(-c3ccc(Cl)c(C(=O)O)c3)o2)cc1C | nt | nt | -12
O=C(Oc1ccccc1)c1ccc(COC(=O)c2cnccn2)cc1 | -106* | 18% | -2

Compound activity as filed in PubChem.
